The record followed here is PubChem BioAssay (EPA / NIEHS).

Where “and” joins values, the source holds several entries; their conditions need not be identical. Equal entries are not always repeated. Where a structure was tested more than once in an assay, its records may differ in their call. Calls of active or inactive are those of the source. Rule for the calls: active = hit-call score of the fitted dose curve at least 0.9, where 1 is the maximum; inactive = score below 0.9.

A word on the AC50: it is the midpoint of the concentration-response curve, whichever way the signal moves.

The nature of assay [1]: ATG_M_61_CIS: Attagene CIS-FACTORIAL HepG2 Assay for M61 Transcription Factor (Internal Marker) (AID 2282937). To be noted: HepG2 Attagene CIS-FACTORIAL M61 internal marker reporter; actives raise or lower the signal. The procedure, abridged: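 Human liver HepG2, transient MRTU transfection (cis promoter elements), 24 h compound. Total RNA → oligo(dT) RT → PCR → FAM label → HpaI → CE. Internal background marker; bidirectional fitting, DMSO = baseline.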

Assay [2] is described as follows: ATG_EGR_CIS: Attagene CIS-FACTORIAL HepG2 Assay for human Early Growth Response 1 (EGR1) (AID 2282938). To be noted: HepG2 Attagene CIS-FACTORIAL EGR reporter mRNA; actives raise or lower the signal. The essentials: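 Transient transfection of human HepG2 with multiple cis-regulated reporter units, chemical exposure 24 h, total RNA isolated. Reverse transcription, PCR, fluorescent labelling and capillary electrophoresis quantify reporter transcripts; activity fitted bidirectionally against DMSO.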

Assay [3] can be described thus: ATG_M_19_CIS: Attagene CIS-FACTORIAL HepG2 Assay for M19 Transcription Factor (Internal Marker) (AID 2282939). To be noted: HepG2 Attagene CIS-FACTORIAL M19 internal marker reporter; actives raise or lower the signal. The essentials:
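Readout: fluorescent reporter-transcript fragments by capillary electrophoresis after RT-PCR. Human HepG2 liver cells carried transfected MRTU constructs reporting endogenous transcription-factor activity; exposure 24 h. Gain or loss of signal fitted relative to DMSO.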

Assay [4] in a line: ATG_Ets_CIS: Attagene CIS-FACTORIAL HepG2 Assay for human Erythroblast Transformation Specific (ETS) (AID 2282941). To be noted: HepG2 ETS cis-reporter transcription; AC50: actives raise or lower the signal unless noted; outcome: actives raise or lower the signal unless noted. The procedure, abridged: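 After transient cis-reporter transfection, HepG2 cells receive test chemical for 24 h. Reporter mRNA levels, measured by RT-PCR and capillary electrophoresis fluorescence, are analysed bidirectionally relative to the DMSO baseline.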

A short description of assay [5]: ATG_GATA_CIS: Attagene CIS-FACTORIAL HepG2 Assay for human GATA Binding Protein (AID 2282944). The conditions noted are these: HepG2 GATA cis-element reporter, Attagene multiplex mRNA; actives raise or lower the signal. The essentials: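 Read-out: fluorescent reporter mRNA fragments resolved by capillary electrophoresis after RT-PCR. Human liver HepG2 cells carried transiently transfected cis-regulated reporter constructs; chemicals incubated 24 h; gain or loss of signal fitted relative to DMSO.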

Assay [6] is described as follows: ATG_GLI_CIS: Attagene CIS-FACTORIAL HepG2 Assay for human Zinc Finger Protein GLI1 (AID 2282945). To be noted: HepG2, Attagene cis-factorial reporter mRNA, GLI element; actives raise or lower the signal. The procedure, abridged:
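Transiently transfected HepG2 cells report endogenous transcription factor activity via cis-element-driven reporter units. After 24 h compound exposure, reporter mRNA was measured by RT-PCR with capillary electrophoresis; bidirectional fitting against DMSO baseline.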

Assay [7] deals with Hepatocyte nuclear factor 3-beta (Homo sapiens) (UniProt Q9Y261). Put plainly: ATG_FoxA2_CIS: Attagene CIS-FACTORIAL HepG2 Assay for human Forkhead box A2 (FOXA2) (AID 2282942). The conditions noted are these: HepG2 cis-reporter transcription factor activity, 24 h; actives raise or lower the signal. The essentials:
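Transient MRTU transfection of HepG2 liver cells; 24 h treatment; total RNA → oligo(dT) RT → PCR → FAM primer extension → HpaI cut → CE. Bidirectional fit vs DMSO.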

The nature of assay [8]: ATG_FoxO_CIS: Attagene CIS-FACTORIAL HepG2 Assay for human Forkhead box O (FoxO) (AID 2282943). The conditions noted are these: HepG2 Attagene cis-reporter, FoxO element, mRNA; actives raise or lower the signal. The procedure, abridged:
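Read-out: fluorescence of 6-FAM-labelled reporter cDNA fragments resolved by capillary electrophoresis. Transiently transfected HepG2 cells were dosed for 24 h; activity fitted in both directions relative to DMSO controls.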

In assay [9] the target is Bile acid receptor (Homo sapiens) (UniProt Q96RI1). Put plainly: ATG_IR1_CIS: Attagene CIS-FACTORIAL HepG2 Assay for human Nuclear Receptor Subfamily 1 Group H Member 4 (NR1H4), IR1 submotif (AID 2282946). To be noted: IR1 reporter transcription, actives raise or lower the signal. The procedure, abridged:
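HepG2 cells transiently transfected with multiple cis-promoter-driven reporter units to measure endogenous transcription factor activity; 24 h exposure. Reporter mRNA read by RT-PCR, FAM labelling, HpaI digestion and capillary electrophoresis. Bidirectional fit versus DMSO.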

Assay [10] in a line: ATG_ERE_CIS: Attagene CIS-FACTORIAL HepG2 Assay for Estrogen Response Element (ERE) (AID 2282940). To be noted: HepG2 ERE cis-reporter, Attagene RNA transcript; actives raise or lower the signal. The procedure, abridged:
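Readout: reporter mRNA induction by RT-PCR, FAM-labelled primer extension, HpaI digestion and capillary electrophoresis, 24 h after dosing transfected HepG2 cells. Endogenous transcription factors act on cis-element-regulated reporters. Gain or loss fitted against DMSO.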

Sequence of Bile acid receptor (Homo sapiens) (Q96RI1 whole entry, looked up): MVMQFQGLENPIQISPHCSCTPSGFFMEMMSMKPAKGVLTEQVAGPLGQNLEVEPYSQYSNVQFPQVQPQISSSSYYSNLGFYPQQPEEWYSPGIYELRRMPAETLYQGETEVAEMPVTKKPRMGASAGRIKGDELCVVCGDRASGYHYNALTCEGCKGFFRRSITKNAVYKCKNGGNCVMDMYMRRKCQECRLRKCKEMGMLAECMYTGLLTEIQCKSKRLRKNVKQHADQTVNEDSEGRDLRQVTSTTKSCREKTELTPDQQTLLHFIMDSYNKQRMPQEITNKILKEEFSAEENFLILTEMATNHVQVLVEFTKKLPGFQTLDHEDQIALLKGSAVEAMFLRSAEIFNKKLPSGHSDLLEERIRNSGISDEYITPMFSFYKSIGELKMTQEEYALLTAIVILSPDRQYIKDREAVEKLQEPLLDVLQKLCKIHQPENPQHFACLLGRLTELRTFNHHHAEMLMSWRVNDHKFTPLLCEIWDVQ
Sequence of Hepatocyte nuclear factor 3-beta (Homo sapiens) (Q9Y261 whole entry, looked up): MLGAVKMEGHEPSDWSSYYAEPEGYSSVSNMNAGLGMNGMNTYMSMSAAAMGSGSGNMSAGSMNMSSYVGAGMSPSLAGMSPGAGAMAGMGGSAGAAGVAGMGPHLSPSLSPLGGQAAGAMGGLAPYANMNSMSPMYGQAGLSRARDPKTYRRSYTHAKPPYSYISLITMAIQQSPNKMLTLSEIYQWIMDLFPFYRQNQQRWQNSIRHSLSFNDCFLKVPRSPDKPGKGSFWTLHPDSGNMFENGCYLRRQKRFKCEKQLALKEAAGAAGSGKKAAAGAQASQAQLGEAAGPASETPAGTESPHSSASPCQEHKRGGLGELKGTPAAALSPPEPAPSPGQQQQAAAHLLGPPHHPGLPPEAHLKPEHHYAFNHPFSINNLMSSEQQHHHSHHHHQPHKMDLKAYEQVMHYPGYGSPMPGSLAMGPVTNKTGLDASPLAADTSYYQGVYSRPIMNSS

For the compound `CC(C)c1c(C(=O)Nc2ccccc2)c(-c2ccccc2)c(-c2ccc(F)cc2)n1CC[C@@H](O)C[C@@H](O)CC(=O)O`, the compound was classed as inactive in [1], in assay [3], in assay [4], in assay [5] and in assay [6]. The AC50 in assay [2] is 94.5 µM (active) and 28.3 µM (active).

Regarding `O=S(=O)(O)c1ccccc1`, the call in assay [1], in assay [2], in assay [4], in assay [7], in [8] and in assay [5] was inactive. Moreover, the result in assay [6] and in assay [9] was inactive.

For the compound `CN(C)c1ccc(C(=C2C=CC(=[N+](C)C)C=C2)c2ccccc2)cc1`, the compound was classed as inactive in [1], in [4], in [8], in assay [5] and in [9]. The half-maximal activity concentration (AC50) in [2] is 1.46 µM (active) and 1.85 µM (active); in [4], 10.1 µM (active); in assay [6] it was 1.42 µM (active) and 1.85 µM (active); in [9], 1.28 µM (active).

Regarding `CCCCC(CC)C(=O)O` (configuration not stated), the compound was called inactive in assay [1], in assay [2], in assay [3], in assay [4], in assay [7] and in [5]. For the same compound, the call in assay [6] was inactive.

Take `C[C@]12CC[C@@H]3c4ccc(O)cc4CC[C@H]3[C@@H]1C[C@@H](O)[C@@H]2O`: the result in [1], in [2], in assay [4], in [7], in [8] and in assay [5] was inactive. Besides, the compound was called inactive in assay [6].

Regarding `CC(=O)Nc1ccc(O)cc1`, the compound was classed as inactive in [1], in [2], in assay [3], in assay [4], in assay [8] and in [5]. Moreover, the result in [6] was inactive.

For `c1cnc2c(c1)ccc1cccnc12`, the call in assay [1], in [2], in assay [3], in assay [7], in assay [5] and in [6] was inactive.

For the compound `CC(C)[C@@H]1CC[C@@H](C)C[C@H]1O`, the outcome in assay [1], in assay [2], in assay [3], in assay [4], in assay [7] and in assay [5] was inactive. In addition, the compound was called inactive in [6] and in assay [9].

`c1cc[nH]c1`: the result in assay [1], in assay [2], in [10], in assay [4], in assay [8] and in assay [5] was inactive. Moreover, the outcome in [6] and in [9] was inactive.

In the case of `COc1ccccc1NC(=O)c1cc2ccccc2cc1O`, the call in [1], in [10] and in [7] was inactive. The AC50 is 52.9 µM (active) in [2]; 46.5 µM (active) in [4]; 100 µM (active) in assay [8]; 41.1 µM (active) in assay [5]; 60.7 µM (active) in assay [6]; 68.8 µM (active) in assay [9].

Consider `Cc1cncc(C)c1`, for which the result in assay [1], in assay [2], in assay [10], in assay [4], in assay [7] and in assay [8] was inactive. Moreover, the result in assay [5], in assay [6] and in assay [9] was inactive.

`Cc1cc(C(C)(C)C)c(O)c(C(C)(C)C)c1`: the compound was called inactive in assay [1], in assay [2], in [4], in [7], in assay [8] and in [5]. Besides, the outcome in [6] and in assay [9] was inactive. Further, the AC50 in [4] was 33.4 µM (active); in [6], 97.4 µM (active); in assay [9], 60 µM (active).

In the case of `CC(C)C=O`, the compound was classed as inactive in assay [1], in assay [2], in assay [3], in assay [7], in assay [8] and in assay [5]. In [6], the outcome was inactive.

In the case of `CCCCCCCCC(C)=O`, the result in assay [1], in assay [2], in assay [10], in assay [7], in [8] and in assay [5] was inactive. For the same compound, the outcome in assay [6] and in assay [9] was inactive.

On to `COC(=O)CC(C(C)=O)C(=O)OC` (configuration not stated), for which the compound was classed as inactive in assay [1], in assay [3], in assay [10], in [4], in assay [8] and in [5]. In addition, the result in assay [6] and in assay [9] was inactive.

`CCC(C)c1ccccc1O` (configuration not stated): the compound was classed as inactive in [1], in [4], in assay [7], in [8], in [5] and in assay [6].

As for `CC1=NN(c2ccccc2)C(=O)C1`, the outcome in assay [1], in [10], in assay [4], in assay [7], in assay [8] and in assay [5] was inactive. Moreover, the compound was classed as inactive in [6] and in [9].
